In the library only some 9.2% were active in any assay of this set; here they are far more common.
ELG1 genotox = qHTS screen for small molecules that induce genotoxicity in human embryonic kidney (HEK293T) cells expressing luciferase-tagged ELG1; HEK293T ELG1-luciferase reporter, luminescence, 16 h; Potency, µM (series often up to 46 µM), inactives show at the highest dose activity change, positive = activation, usual class: activators; 330,000 tested, 1.3% active; AID 504466, 2011; also: % of control where 0% means no effect; nearly all actives have a fitted effect of over 60% in size
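Genotoxic stress is detected as increased luminescence from luciferase-tagged ELG1 in HEK293T cells, measured with ONE-Glo after a 16 hr treatment at 37 °C.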
ELG1 repair inh = qHTS screen for small molecules that inhibit ELG1-dependent DNA repair in human embryonic kidney (HEK293T) cells expressing luciferase-tagged ELG1; HEK293T ELG1-luciferase reporter, luminescence, 16 h; DNA damage induced by 5-fluorouridine; Potency, µM (highest dose often 46.1 µM), without a hit: top-dose activity change, negative = inhibition, usual class: inhibitors; 330,000 tested, 2.3% active; AID 504467, 2011; also: % is scaled to controls: 0 for no effect and ±100 for the full control effect; nearly all actives have a fitted effect of over 55% in size
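5-Fluorouridine DNA damage + compound/DMSO, 2,000 cells/well, 16 h, 37 °C/5% CO2. ONE-Glo, 30 min RT, luminescence. Readout = decrease in reporter signal.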
SMN2 splice enh = qHTS Assay for Enhancers of SMN2 Splice Variant Expression | HEK293 SMN2-luciferase splicing reporter, luminescence, 30-36 h | Potency, µM (top dose mostly 46.1 µM), without a hit: at the top dose activity change, positive = activation, most hits filed as activators | 210,000 tested, 2.8% active; also: % of control where 0% means no effect; nearly all actives have a fitted effect of over 55% in size
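HEK293 cells carry an SMN2 […]–luciferase reporter in which exon 7 inclusion puts luciferase in frame. Cells were plated 10-12 h before compound addition, then incubated 30-36 h at 37C. ONE-Glo luminescence was read; sodium butyrate at 4.5 mM final served as control.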
Rab9 promoter act = qHTS Assay for Rab9 Promoter Activators; Huh7 Rab9 promoter-luciferase reporter, luminescence, 24 h; Potency, µM (top dose mostly 9.22 µM), for the others: at the top dose activation, negative = inhibition, actives largely listed as activators; 320,000 tested, 2.8% active; AID 485297, 2010; also: % of control where 0% means no effect; nearly all actives have a fitted effect of over 60% in size
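Huh7 cells stably carrying Rab9 promoter–luciferase reporter, plated 1500 cells/well, compound added after 2 h and incubated 24 h at 37 °C; luciferase luminescence then read after 10 min with detection reagent.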
FLuc modulator = qHTS profiling assay for firefly luciferase inhibitor/activator using purifed enzyme and Km concentrations of substrates (counterscreen for miR-21 project) | Luciferin 4-monooxygenase (Photinus pyralis), P08659 | purified FLuc, Km substrates, luminescence inhibition | Potency, µM (top dose mostly 57.5 µM), for inactives: at the top dose activity change, negative = inhibition, hits mostly inhibitors | 360,000 tested, 6.9% active | AID 588342, 2011;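 also: plate controls were vehicle for no effect and reference inhibitor for full effect; nearly all actives have a fitted effect of over 55% in size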
Target sequence (P08659 whole entry, looked up): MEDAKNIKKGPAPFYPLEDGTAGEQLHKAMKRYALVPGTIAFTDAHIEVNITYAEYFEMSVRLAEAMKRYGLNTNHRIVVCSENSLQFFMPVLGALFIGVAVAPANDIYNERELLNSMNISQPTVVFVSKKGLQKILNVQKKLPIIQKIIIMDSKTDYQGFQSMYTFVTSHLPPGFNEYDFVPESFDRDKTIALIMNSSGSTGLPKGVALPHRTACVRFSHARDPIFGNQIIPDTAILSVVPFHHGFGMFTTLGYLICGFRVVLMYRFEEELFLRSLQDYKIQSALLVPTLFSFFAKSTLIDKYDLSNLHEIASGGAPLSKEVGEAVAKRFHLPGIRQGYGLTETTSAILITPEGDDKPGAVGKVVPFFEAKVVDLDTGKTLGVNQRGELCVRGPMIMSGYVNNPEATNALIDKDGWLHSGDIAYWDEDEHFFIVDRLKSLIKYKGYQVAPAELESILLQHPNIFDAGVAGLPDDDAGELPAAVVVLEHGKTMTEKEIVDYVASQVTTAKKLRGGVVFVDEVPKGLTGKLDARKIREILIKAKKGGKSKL
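Purified P. pyralis luciferase (10nM final) with 10uM D-luciferin and 10uM ATP (Km levels) in 50mM Tris acetate pH 7.5, 10mM Mg acetate, 0.01% Tween-20, 0.05% BSA; qHTS 6-point titration, ~60 µM downward; luminescence read.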
NPC1 prom act = qHTS Assay for NPC1 Promoter Activators; Huh7 NPC1 promoter luciferase reporter, 24 h; 320,000 tested, 2.4% active; Potency, µM (highest dose often 9.22 µM), for inactives: top-dose activation, most hits filed as activators; also: % of control where 0% means no effect; nearly all actives have a fitted effect of over 60% in size
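Quantitative HTS used a cell-based reporter: Huh7 cells stably bearing the NPC1 promoter upstream of luciferase were treated with compounds for 24 h, and promoter activation was read as luminescence.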
* = called active by the depositor; u = inconclusive; x = no result shown; [ ] = another dose, or the depositor's remark. Calls follow the shape of the dose curve; as a rule, active = well fitted curve in the direction sought with a large enough effect; inconclusive = small, poorly fitted or top-dose-only effect, or another doubt; inactive = no such curve, though single readings can be large; an effect the other way counts as inactive or inconclusive. Potency is read from the fitted curve at half-maximal effect.

SMILES	ELG1 genotox	ELG1 repair inh	SMN2 splice enh	Rab9 promoter act	FLuc modulator	NPC1 prom act
CCC(=NCc1cc(OC)cc(OC)c1)c1c(O)n(C2CCCCC2)c(=O)[nH]c1=O	-8%	16µM*	x	-3%	0%	-5%
Cc1ccc(N/N=C/c2c(O)n(-c3ccccc3)c(=O)[nH]c2=O)cc1	u	4.1µM*	-54%	1%	u	-3%
Cc1ccc(/C=C2\C(=O)NC(=S)N(c3ccc(F)cc3)C2=O)o1	-17%	12%	x	-9%	u	0%
CO[C@@H]([CH2][Hg])CN1C(=O)c2ccccc2S1(=O)=O.Cn1c(=O)c2nc[nH]c2n(C)c1=O	x	x	-9%[9.22 µM]	x	x	x
O=S(=O)(c1ccccc1C(F)(F)F)N1CCN(c2ncnc3sccc23)CC1	-9%	16µM*	x	x	x	x
Cc1c(C(c2ccc(Br)cc2)c2c(O)c3ccccc3oc2=O)c(=O)n(-c2ccccc2)n1C (configuration not stated)	6%	-10%	-12%	-7%	12µM*	-5%
C[C@H](c1ccccc1)N1CCN([C@@H](C)c2ccccc2)CC1	x	x	-9%[9.22 µM]	x	x	x
COc1cc2c(cc1OC)[C@@H]1C(=O)c3ccc4c(c3O[C@@H]1CO2)C[C@H](C(C)C)O4	-7%	0.058µM*	x	-51%	-2%	-49%
CCCCn1c(O)c(C(C)=NCc2cccnc2)c(=O)[nH]c1=O	0%	0%	x	-1%	-1%	-2%
COc1ccc([N+](=O)[O-])cc1N=Cc1c(O)n(CCc2ccccc2)c(=O)n(C(C)C)c1=O	-6%	16µM*	-3%	-1%	0%	-3%
CC(C)CCn1c(N2CCN(c3cccc(Cl)c3)CC2)nc2c1c(=O)[nH]c(=O)n2C	-3%	15µM*	-12%	0%	3%	1%
N#CC(Cl)(Cl)Cl	x	x	12%	x	x	x
CCOc1ccc2nc(N=Nc3c(O)[nH]c(=S)[nH]c3=O)sc2c1	-6%	-1%	3%	-1%	19µM*	-4%
CCNC(C)(C)[C@@H](SS)c1ccc(Br)cc1	x	x	-10%[9.22 µM]	x	x	x
COc1cc2c3cc1Oc1c(O)c(OC)cc4c1[C@@H](Cc1ccc(cc1)Oc1cc(ccc1O)C[C@H]3N(C)CC2)N(C)CC4	x	x	-21%[9.22 µM]	x	x	x
CC1=NN(c2ccccc2)C(=O)[C@@H]1N=Nc1ccc([As](=O)(O)O)c(O)c1	x	x	7%[9.22 µM]	x	x	x
Cc1ccc(-n2c(O)c(/C=N/NC(=O)c3ccncc3)c(=O)[nH]c2=O)cc1C	4%	6%	u	-6%	0%	0%
CCNCC(O)c1cccc(O)c1 (configuration not stated)	0%	-12%	x	-7%	8%	-3%
O=C1NC(=O)N(c2ccc3c(c2)OCO3)C(=O)/C1=C\c1ccc(-c2ccccc2C(=O)O)o1	0%	3%	x	-3%	15µM*	-4%
Cc1nc2ccc(OC(=O)c3ccccc3)cc2s1	-4%	-5%	x	-4%	8.5µM*	1%
Cc1ccc(-c2nc(N3CCOCC3)s[n+]2-c2ccccc2)cc1	u	u	22%	24%	9.5µM*	8%
CN(C)[C@@H]1C(=O)C(C(N)=O)=C(O)[C@]2(O)C(=O)C3=C(O)c4c(O)cccc4[C@](C)(O)[C@H]3C[C@@H]12	x	x	1%[9.22 µM]	x	x	x
O=C(Cc1ccccc1)N1CCN(Cc2ccc(F)cc2)CC1	-5%	-14%	x	2%	1%	-2%
COc1ccc(NC(=O)O/N=C/c2ccccc2)cc1	u	u	x	u	9.5µM*	3.5µM*
COC(=O)C1=C(c2ccc(F)cc2OCc2ccccc2)C[C@@H]2CC[C@H]1N2C(=O)NCc1ccc(N(C)C)cc1	-8%	u	x	-4%	2%	-2%
SMILES	ELG1 genotox	ELG1 repair inh	SMN2 splice enh	Rab9 promoter act	FLuc modulator	NPC1 prom act
CSc1ccc(C(c2c(O)c3ccccc3oc2=O)c2c(C)n(C)n(-c3ccccc3)c2=O)cc1 (configuration not stated)	0%	9%	-8%	-3%	u	2%
CN1C(=O)C(=Cc2ccc(N3CCCCCC3)cc2)C(=O)N(C)C1=O	0%	u	x	0%	19µM*	-3%
CN(C)C(=O)Oc1ccc(-c2cn3cc(C(F)(F)F)ccc3n2)cc1	10%	u	u	-16%	3µM*	u
Cc1ccc(-c2cc(C(F)F)n3ncc(C(=O)N4CCC5(CC4)OCCO5)c3n2)cc1	0%	18µM*	1%	-1%	2%	-5%
COc1ccc(-c2cc(C(=O)N3CCC4(CC3)OCCO4)c3ccccc3n2)cc1	0%	u	x	u	2.1µM*	26%
CCN(CC)c1ccc(/C=C2\C(=O)NC(=S)N(C)C2=O)o1	21µM*	u	x	1.3µM*	9.5µM*	1.4µM*
COc1ccc(CN2CCN(C(=O)Cn3c(=O)oc4cc(Cl)ccc43)CC2)c(OC)c1OC	-7%	u	x	-16%	0%	-4%
O=C(O)C[SH+]CC(=O)O.O=C(O)C[SH+]CC(=O)O.[Cu]	x	x	2%[9.22 µM]	x	x	x
CCN(CC)C(=O)Oc1ccc2cc(Br)ccc2c1	u	u	2%	22%	21µM*	8%
Nc1ccc(Oc2cccc(Oc3ccc(N)cc3)c2)cc1	-12%	0%	-50%	-13%	19µM*	-21%
ClCC[N+]12CC[N+](CCCl)(CC1)C2 (tested in a mixture with another compound)	x	x	14%[9.22 µM]	x	x	x
O=P(O)(O)CCP(=O)(O)O	x	x	-16%[9.22 µM]	x	x	x
COc1ccc(C(=O)Nc2cc(Cl)ccc2C(=O)O)cc1	6%	u	x	16%	15µM*	13%
CN(Cc1ccccc1)C(=O)Cn1c(=O)oc2cc(S(=O)(=O)NCc3ccccc3)ccc21	-10%	u	-49%	-1%	2%	0%
CCCCCCOc1ccc(CN2CCN(CC)CC2)cc1	3.7µM*	u	-29%	2.8µM*	9.5µM*	4µM*
C/C(=N\OC(=O)NC(C)C)c1sc(-c2ccc(Cl)cc2)nc1C	u	u	u	u	13µM*	u
CC(=O)OC1C[C@H](O[C@@H]2C(O)C[C@H](O[C@@H]3C(O)C[C@@H](OC4CC[C@]5(C)C(CCC6C5CC(O)[C@@]5(C)C(C7=CC(=O)OC7)CC[C@@]65O)C4)OC3C)OC2C)O[C@H](C)[C@H]1O[C@H]1OC(CO)C(O)C(O)C1O (some centres not stated)	x	x	-71%	x	x	x
Cc1ccc(/C=C2/Sc3ccc(C(=O)N4CCC5(CC4)OCCO5)cc3NC2=O)cc1	-6%	0%	x	-2%	15µM*	-3%
COc1ccc(N2CCN(Cc3nc4ccccc4[nH]3)CC2)cc1	15%	9%	x	29%	2%	2%
CCn1c(O)c(N=Nc2ccc(S(=O)(=O)N3CCOCC3)cc2)c(=O)n(CC)c1=S	-7%	u	x	0%	0%	-1%
O=C(O)[C@H]1C2c3ccccc3C(c3ccccc32)[C@@H]1C(=O)NCC1CC1	x	x	-3%[9.22 µM]	x	x	x
O=c1c2ccccc2nc(-c2ccc(-c3ccccc3)cc2)n1-c1ccncc1	-4%	u	-20%	-3%	17µM*	-1%
CCCCn1c(O)c(C(CC)=NCc2cc(OC)cc(OC)c2)c(=O)[nH]c1=O	-12%	16µM*	-12%	2%	1%	-7%

High-throughput results deposited in PubChem by National Center for Advancing Translational Sciences (NCATS).
